# Assay results from PubChem BioAssay AID504834 (National Center for Advancing Translational Sciences (NCATS), 2011).
# Out of some 320,000 compounds screened, about 22,000 (6.9%) were called active. Entries that show only a call come without a potency. Inconclusive results (about 27%) are left out. This excerpt belongs to a sample that is enriched for actives. A number with no mark means an inactive call. The call rests on the fitted dose curve; in most records, active means well fitted inhibition curve with a large enough effect; inconclusive means small, poorly fitted or top-dose-only effect, or another doubt; inactive means no such curve, though single readings can be large or run the other way.
# Assay: Primary qHTS for delayed death inhibitors of the malarial parasite plastid, 96 hour incubation
# Settings: P. falciparum luciferase reporter growth; series mostly up to 28.7 µM
# In short: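 Two-generation exposure (96 h) targets delayed-death phenotype. Reporter parasites carrying integrated firefly luciferase, in red cells at 2% hematocrit and 0.05% parasitemia final, kept at 37 C, 5% CO2; luminescence loss indicates inhibition.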
# Potency means the concentration at half of the fitted maximal effect.
SMILES,Potency,"activity change, negative = inhibition"
O=C(CN1C(=O)CSC1=O)N1CCCC(Nc2ccc(F)cc2)C1 (stereo not given),1.65 µM (active),–
O=C(CCNC(=O)c1ccc(Br)cc1)Nc1cccc(S(=O)(=O)N2CCCCC2)c1,inactive,–
O=S(=O)(Nc1cccc(Oc2ccc(Cl)cc2)n1)c1ccc(F)cc1,inactive,–
Cc1ccccc1-n1c(C)cc(/C=C2\NC(=O)NC2=O)c1C,inactive,–
COCCOC1CCN(C(=O)c2ccc(OC)c(OC3CCN(C(C)C)CC3)c2)CC1,inactive,–
O=C(COc1ccc(F)cc1)N(CC1=CCS(=O)(=O)C1)c1ccccc1,inactive,–
Cc1cc(NC(=O)c2ccccc2C)no1,inactive,–
O=C(COC(=O)c1cc(S(=O)(=O)N2CCOCC2)ccc1Cl)NCCc1ccccc1,inactive,–
S=C(NCCc1ccccc1)NCC1CCCO1 (stereo not given),inactive,–
O=C(NCC(=O)N1CCC2(CC1)NCCc1[nH]cnc12)c1ccc(Br)cc1,inactive,–
Cc1ccccc1C(=O)N1CCC(C(=O)Oc2ccc(C#N)cc2)CC1,inactive,–
CCOc1ccc(C(=O)NC2CCN(C(=O)Nc3ccccc3OC)CC2)cc1,inactive,–
O=C(NCCC1=CCCCC1)c1ccc(-n2cncn2)cc1,inactive,–
Cc1ccnc(NC(=O)CCNS(=O)(=O)c2ccc(C)c(C)c2)c1,inactive,–
COc1cccc(C2CC(c3cccs3)=NN2C(=O)CSC2=NCCS2)c1OC (stereo not given),6.57 µM (active),–
CN(C)CCn1c2c(c(SCC(=O)NCc3ccccc3)nc1=O)CCC2,inactive,–
N#Cc1ccc(-c2ccc(F)cc2)nc1Sc1ccccc1,inactive,–
COc1ccc(CNC(=O)CCCn2nc(C)c([N+](=O)[O-])c2C)cc1,inactive,–
CC(=O)NC1(c2cccc(F)c2)CCN(CC(=O)NC(C)C)CC1,1.85 µM (active),–
Fc1ccc2c(c1)C(c1cccnc1)=NNC(c1cccs1)=N2,7.38 µM (active),–
O=C(COc1ccc(Cl)cc1Cl)N/N=C/c1ccccn1,inactive,–
CCCCCOC(=O)NCCOC(=O)Nc1ccc(C(=O)OCC)cc1,11.7 µM (active),–
CCOC(=O)COn1c(=O)c(-c2ccc(OCC)cc2)[n+]([O-])c2ccccc21,inactive,–
CCn1cc(CN2CCC(n3nccc3NC(=O)CCCc3ccccc3)CC2)c(C)n1,inactive,–
O=S(=O)(Cc1nnnn1-c1ccccc1)c1ccccc1,inactive,–
Cc1ccc(CCNC(=O)c2ccc3nc4ccccc4c(=O)n3c2)cc1,inactive,–
Cc1ccc(-c2nn(-c3ccccc3)cc2C(=O)NC2CCC(O)CC2)cc1 (stereo not given),inactive,–

SMILES,Potency,"activity change, negative = inhibition"
COc1ccc(N(CC(=O)NC2CCCCC2)S(=O)(=O)c2c(C)[nH]c(=O)[nH]c2=O)cc1,5.86 µM (active),–
Cn1c(N)c(C(=O)COC(=O)C23CC4CC(CC(C4)C2)C3)c(=O)n(C)c1=O,14.7 µM (active),–
O=C(O)Cc1csc(-c2cccc(Oc3ccccc3)c2)n1,inactive,–
COc1ccccc1CSc1nc2ccccc2[nH]1,inactive,–
COc1ccccc1C(=O)Nn1cnnc1,inactive,–
NCCCCC(N)C(=O)O (stereo not given),inactive,–
O=C(c1cccc([N+](=O)[O-])c1)N1CCN(Cc2ccccc2)CC1,inactive,–
Cc1cccc(C(=O)NCc2nnc(SC(C)C(=O)Nc3nnc(C)s3)n2C)c1 (stereo not given),inactive,–
CCN(CCO)C(=S)Nc1cc(C(=O)OC)ccc1C(=O)OC,inactive,–
CN1CCN(CC(=O)Nc2sc3c(c2C#N)CCC(C(C)(C)C)C3)CC1 (stereo not given),inactive,–
Cc1noc(C)c1C(=O)N1CCOCC1,inactive,–
C[C@H]1CCC(=O)N([C@H](CSc2ccccc2)Cc2ccccc2)CC1,11.7 µM (active),–
CC(=O)N(CCCN(C)C)c1nc2ccc(C)cc2s1,inactive,–
Cc1cccc(C)c1NC(=S)N1CCCCCC1,inactive,–
CN(CC1CCCO1)S(=O)(=O)c1ccc(C(=O)Nc2ccc(F)cc2)cc1 (stereo not given),inactive,–
CN(CCC(=O)Nc1cc(S(=O)(=O)N(C)C)ccc1Cl)CC(=O)Nc1ccc(F)cc1,inactive,–
CC1CCCCN1S(=O)(=O)c1ccc(S(=O)(=O)N(CC(=O)Nc2ccccc2)Cc2cccs2)cc1 (stereo not given),4.65 µM (active),–
CC(O)c1nc2ccccc2n1Cc1ccc([N+](=O)[O-])cc1 (stereo not given),1.85 µM (active),–
CCOC(=O)C1=C(C)N=c2s/c(=C\C(=O)OC)c(=O)n2C1c1ccc(OC)cc1 (stereo not given),inactive,–
COC(=O)c1c(NC(=O)CCN2CCOCC2)sc2c1CCCC2,inactive,–
COc1ccc(N2CCN(C(=O)C3CCN(C(=O)c4ccccc4Cl)CC3)CC2)cc1,inactive,–
CCOC(=O)C(C)n1cnc2c(nnn2-c2ccc(F)cc2)c1=O (stereo not given),inactive,–
CCc1c(C)sc(NC(=O)/C=C/c2ccc3c(c2)OCO3)c1C(=O)OC,inactive,–
CSc1ccc(CNCCN2CCOCC2)cc1,inactive,–
Cc1cc(Nc2ccc(C(=O)N3CCCCC3)cc2)c2cccc(C)c2n1,inactive,–
CCn1ccnc1CNC(=O)CC1C(=O)NCCN1Cc1ccc(F)cc1Cl (stereo not given),inactive,–
COC(=O)c1cccc(NC(=O)c2cccc(N3C(=O)CCC3=O)c2)c1,inactive,–

SMILES,Potency,"activity change, negative = inhibition"
COCCCNC(=O)CNC(=O)c1nn(-c2ccc(OC)cc2)c(=O)c2ccccc12,inactive,–
Cn1c(-c2sccc2OCc2cccc(C(F)(F)F)c2)n[nH]c1=S,14.7 µM (active),–
CCOC(=O)N1CCN(C(=O)COC(=O)c2cccc(S(C)(=O)=O)c2)CC1,inactive,–
CCCc1c(C(=O)Nc2ccc(F)cc2)cnn1-c1ccccc1,inactive,–
COc1cccc(CNS(=O)(=O)c2cc3c(cc2C)n(C)c(=O)c(=O)n3C)c1,inactive,–
CCc1nc2ccccc2c(C(=O)NCc2ccc(OC)cc2)c1C,inactive,–
CC(C)C(NC(=O)c1c(F)cccc1F)C(=O)NCc1ccncc1 (stereo not given),inactive,–
COc1cc(C=O)c(Br)cc1OCC(=O)NCc1ccccc1,11.7 µM (active),–
Cc1ccc(S(=O)(=O)NCCC(=O)Nc2ccc(C)c(Cl)c2)cc1C,inactive,–
Cc1c(NC(=O)Nc2cccc([N+](=O)[O-])c2)c(=O)n(-c2ccccc2)n1C,3.7 µM (active),–
CCC(C)N(C(=O)CSc1ncnc2c1cnn2-c1ccccc1)C1CCS(=O)(=O)C1 (stereo not given),inactive,–
COc1ccc(-c2sc3ccc(OC)cc3c2C#Cc2ccccn2)cc1,2.33 µM (active),–
O=C(Nc1ccc(S(=O)(=O)Nc2nccs2)cc1)c1cccc(S(=O)(=O)N2CCOCC2)c1,11.7 µM (active),–
CCOC(=O)CCP(=O)(O)C(O)(c1ccccc1)c1ccccc1,inactive,–
COCCNC(=O)C(OC(=O)c1cccs1)c1ccc(F)cc1 (stereo not given),13.1 µM (active),–
Cc1sc2ncn(CC(=O)NCCCC(=O)N3CCN(c4ccccc4F)CC3)c(=O)c2c1C,inactive,–
CC(C)CCNC(=O)c1ccc2c(Cl)c3c(nc2c1)CCC3,inactive,–
COc1cccc(/C=N/Nc2ccc(Cl)nn2)c1,inactive,–
Cc1ccsc1C(=O)N[C@@H](C)c1nnc2ccccn12,inactive,–
Cc1cc(=O)[nH]c(SCC(=O)Nc2ccc(Br)cc2)n1,inactive,–
Cc1cccn2c(=O)nc(SCC(=O)NCc3ccccc3Cl)nc12,inactive,–
COc1ccc(-n2ncc3c(SCC(=O)NNC(C)=O)ncnc32)cc1,inactive,–
CNCC(O)CN1CCN(c2ccccc2OC)CC1 (stereo not given),inactive,–
Cc1ccn2c(c1)nc(=O)c1cc(S(=O)(=O)N3CCC(C)CC3)ccc12,inactive,–
CCc1nnc(NC(=O)CSc2nnc(Cc3ccccc3)n2-c2ccc(OC)cc2)s1,inactive,–
O=C(Nc1ccncc1)c1ccc(Cl)c([N+](=O)[O-])c1,inactive,–
CCc1nnc(NC(=O)c2c(O)c3c([nH]c2=O)CCCC3)s1,inactive,–

SMILES,Potency,"activity change, negative = inhibition"
OC(COc1ccc(F)cc1Cl)CN1CCc2ccccc2C1 (stereo not given),inactive,–
CCc1noc(C)c1C(=O)Nc1nc2ccc(OC)cc2s1,inactive,–
CCNS(=O)(=O)c1ccc(CCC(=O)N2CCN(c3ccc(OC)cc3)CC2)cc1,inactive,–
CCS(=O)(=O)Nc1cc(C(=O)OC)ccc1C(=O)OC,10.4 µM (active),–
CCN(CC)S(=O)(=O)c1ccc(OC)c(NC(=O)CCc2c(C)noc2C)c1,inactive,–
O=C(CSc1nnc(-c2cnccn2)n1Cc1ccco1)c1ccc(Cl)c(Cl)c1,inactive,–
CCOc1ccccc1N1C(=O)CC(Sc2nccc(C)n2)C1=O (stereo not given),inactive,–
Cc1cc([N+](=O)[O-])ccc1NC(=O)c1ccc(NC(=O)C(C)C)cc1,–,18% [at 5.75 µM]
CC(C)n1c(=O)c(C=Nc2ccc(Br)cc2)c(O)n(Cc2ccco2)c1=O,10.4 µM (active),–
CC(NC(=O)c1ccc(S(=O)(=O)Nc2ccccc2)cc1)c1ccc(S(N)(=O)=O)cc1 (stereo not given),inactive,–
COc1cc(C(CCN2CCN(c3ccccc3)CC2)c2c(OC)cc(OC)c3ccc(=O)oc23)cc(OC)c1OC (stereo not given),8.28 µM (active),–
CCc1cccc(C)c1NS(=O)(=O)c1c(C)nc2sccn2c1=O,inactive,–
COc1ccc(C2CC(c3cccs3)=NN2C(=O)CSc2nncs2)cc1OC (stereo not given),10.4 µM (active),–
COc1ccc(CCNCc2c(-c3ccccc3)n(C)c3ccccc23)cc1,10.4 µM (active),–
CC(=O)NC(CC(=O)Nc1nc(-c2ccccc2)c(C(C)=O)s1)c1ccccc1 (stereo not given),inactive,–
CC(C)Oc1ccc(CN2CCC(n3nccc3NC(=O)c3cccnc3)CC2)cc1,inactive,–
O=C(Nc1cccc(Cl)c1)OCc1ccccn1,inactive,–
C/C(=N\NC(=O)Cc1ccccc1[N+](=O)[O-])c1cccnc1,inactive,–
COc1ccccc1CCC(=O)OCC(=O)N1CCN(S(=O)(=O)c2ccc(C)cc2C)CC1,inactive,–
Cn1c(SCC(=O)c2ccccc2)ncc(C(=O)Nc2ccc(F)cc2)c1=O,inactive,–
CCN(CC)C(=O)CC1(c2ccccc2OC)CCOC(C(C)C)C1 (stereo not given),11.7 µM (active),–
Cc1ccc(C2Nc3ccccc3C(=O)N2CCN2CCNC2=O)cc1 (stereo not given),inactive,–
CCOc1ccc(OCC)c(NC(=O)C2CCN(S(=O)(=O)c3c(C)noc3C)CC2)c1,inactive,–
N#CCCN(C(=O)COC(=O)c1ccc(S(=O)(=O)N2CCCCCC2)cc1)c1ccccc1,inactive,–
